Inconclusive results are not listed. Calls of active or inactive are those of the source. Unless noted, calls come from the whole dose curve; as a rule, active = well fitted curve in the direction sought with a large enough effect in the repeat runs; inconclusive = weak or mixed curves; inactive = no such curve, though single readings can be large; an effect the other way counts as inactive or inconclusive.
Key:
[1] = qHTS assay to test for compound auto fluorescence at 535 nm (green) in HEK293 cells (AID 720680)
[2] = qHTS assay to test for compound auto fluorescence at 460 nm (blue) in HEK293 cell free culture (AID 720681)
Outline: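 Compounds were added to cell-free DMEM with 10% FBS and fluorescence read directly. The blue channel used 405 nm excitation and 460 nm emission, with triamterene as the reference fluorophore.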

[3] = qHTS assay to test for compound auto fluorescence at 535 nm (green) in HEK293 cell free culture (AID 720682)
Outline: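 Compounds were pin-transferred into cell-free DMEM with 10% FBS, and green fluorescence was read at excitation 485 nm and emission 535 nm. Intensities were expressed as fluorescein-equivalent values.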

[4] = qHTS assay to test for compound auto fluorescence at 590 nm (red) in HEK293 cell free culture (AID 720683)
Outline: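 Cell-free wells of DMEM with 10% FBS received compound, and intrinsic fluorescence was read at excitation/emission 540/590 nm. Values expressed as equivalence to Rose Bengal sodium.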

[5] = qHTS assay to test for compound auto fluorescence at 590 nm (red) in HepG2 cell free culture (AID 720684)
Outline: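 Rose Bengal sodium served as the reference for red signal. Test compounds were dispensed into serum-containing MEM (10% FBS) without cells, and plates were read at 540/590 nm.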

[6] = qHTS assay to test for compound auto fluorescence at 460 nm (blue) in HepG2 cell free culture (AID 720685)
Outline: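 Cell-free plates of MEM plus 10% FBS received 23 nL compound or DMSO vehicle; blue-channel (405/460 nm) intensity scored against triamterene as reference fluorophore.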

[7] = qHTS assay to test for compound auto fluorescence at 535 nm (green) in HepG2 cell free culture (AID 720686)
[8] = qHTS assay to test for compound auto fluorescence at 460 nm (blue) in HepG2 cells (AID 720687)
Outline: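 HepG2 cells in MEM with 10% FBS, attached overnight at 37 C, were exposed to compound or DMSO for 1 hr at 37 C, 5% CO2. Blue fluorescence was read at 405/460 nm, with triamterene as reference fluorophore.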

[9] = target: Glucocorticoid receptor (Homo sapiens) (UniProt P04150); assay: qHTS assay to identify small molecule agonists of the glucocorticoid receptor (GR) signaling pathway (AID 720691; active = well fitted activation curve with a large enough effect in the signal ratio in the repeat runs, not every such curve was filed as active; the % refers to the signal ratio)
Chain of Glucocorticoid receptor (Homo sapiens) (P04150 whole entry, looked up): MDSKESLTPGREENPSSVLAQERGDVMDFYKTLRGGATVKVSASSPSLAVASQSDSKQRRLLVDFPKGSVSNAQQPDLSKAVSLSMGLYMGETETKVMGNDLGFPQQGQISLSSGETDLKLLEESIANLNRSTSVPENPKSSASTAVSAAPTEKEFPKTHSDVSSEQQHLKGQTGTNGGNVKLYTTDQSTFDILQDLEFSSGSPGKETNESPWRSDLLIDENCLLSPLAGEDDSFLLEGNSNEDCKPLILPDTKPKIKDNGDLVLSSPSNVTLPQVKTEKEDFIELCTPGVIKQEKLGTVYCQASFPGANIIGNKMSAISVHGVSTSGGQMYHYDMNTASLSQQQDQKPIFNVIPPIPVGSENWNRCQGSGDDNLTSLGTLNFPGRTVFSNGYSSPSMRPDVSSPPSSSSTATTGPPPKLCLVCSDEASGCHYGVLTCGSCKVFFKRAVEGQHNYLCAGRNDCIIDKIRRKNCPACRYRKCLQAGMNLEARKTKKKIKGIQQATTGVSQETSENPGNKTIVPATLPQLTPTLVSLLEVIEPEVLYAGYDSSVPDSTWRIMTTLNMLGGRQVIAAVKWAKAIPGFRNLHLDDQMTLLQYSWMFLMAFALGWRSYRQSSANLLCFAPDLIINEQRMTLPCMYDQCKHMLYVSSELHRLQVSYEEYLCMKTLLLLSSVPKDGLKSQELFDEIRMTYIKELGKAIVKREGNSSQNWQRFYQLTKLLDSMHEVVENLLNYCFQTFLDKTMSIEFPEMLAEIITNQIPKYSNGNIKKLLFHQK
Outline: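 Compounds in DMSO, alongside positive controls, were added to GR-bla HeLa reporter cells and incubated 18 h at 37 C; GRE-driven beta-lactamase was detected by fluorescence after 2 h with FRET substrate at room temperature.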

[10] = target: Glucocorticoid receptor (Homo sapiens) (UniProt P04150); assay: qHTS assay to identify small molecule antagonists of the glucocorticoid receptor (GR) signaling pathway (AID 720692; active = well fitted inhibition curve with a large enough effect in the signal ratio in the repeat runs, not every such curve was filed as active; the % refers to the signal ratio)
Outline: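 In a 1536-well cell format, compounds were added 4 h after seeding GR-bla HeLa cells, together with dexamethasone at 5 nM final; reporter activity was measured by FRET-substrate fluorescence following 18 h at 37 C.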

[11] = qHTS assay for identifying genotoxic compounds that show differential cytotoxicity against isogenic chicken DT40 cell lines with known DNA damage response pathways - wild type cell line (AID 743012); note: nearly all actives have a fitted effect of over 60% in size
Outline: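 Viability of DNA repair-proficient chicken DT40 cells was assessed by CellTiter-Glo luminescence following 40 h compound exposure at 37 C/5% CO2.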

[12] = qHTS assay for identifying genotoxic compounds that show differential cytotoxicity against isogenic chicken DT40 cell lines with known DNA damage response pathways - Rev3 mutant cell line (AID 743014); note: nearly all actives have a fitted effect of over 55% in size
[13] = qHTS assay for identifying genotoxic compounds that show differential cytotoxicity against isogenic chicken DT40 cell lines with known DNA damage response pathways - Rad54/Ku70 mutant cell line (AID 743015); note: nearly all actives have a fitted effect of over 60% in size
[14] = qHTS assay to identify small molecule antagonists of the androgen receptor (AR) signaling pathway - cell viability counter screen (AID 743033; note: nearly all actives have a fitted effect of over 45% in size)
[15] = qHTS assay to identify small molecule antagonists of the androgen receptor (AR) signaling pathway using the MDA cell line - cell viability counter screen (AID 743041; note: nearly all actives have a fitted effect of over 45% in size)
Outline: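 Cytotoxicity counter screen: MDA-kb2 AR-luc cells, compound + R1881, 16 h, 37C, 0% CO2; CellTiter-Fluor added at 15.5 h, fluorescence read after 30 min.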

[16] = qHTS assay to identify small molecule antagonists of the glucocorticoid receptor (GR) signaling pathway - cell viability counter screen (AID 720693); note: nearly all actives have a fitted effect of over 55% in size
% is set by controls: 0 for no effect and ±100 for the full control effect.

C[C@@H]1CCC[C@H](C)N1
inactive: fluorescence, % of fluorescein [1] -0.0078% [at 18.6 µM] | fluorescence, % of fluorescent control [2] -0.0158% [at 18.6 µM] | activity change [3] 0.0087% [at 18.6 µM] | fluorescence, % of fluorescent control [4] -0.545% [at 18.6 µM] | fluorescence, % of Rose Bengal [5] 0.0262% [at 18.6 µM] | fluorescence, % of fluorescent control [6] -0.0314% [at 18.6 µM] | fluorescence, % of fluorescein control [7] -0.001% [at 18.6 µM] | fluorescence, % of fluorescent control [8] 0.0179% [at 18.6 µM] | Potency [9] | Potency [10] | Potency [11] | Potency [12] | Potency [13] | outcome [14] | Potency [15]

COc1cc(C)nc(-n2nc(C)cc2OC)n1
inactive: fluorescence, % of fluorescein [1] -0.0757% [at 18.6 µM] | fluorescence, % of fluorescent control [2] -0.0196% [at 18.6 µM] | activity change [3] -0.0111% [at 18.6 µM] | fluorescence, % of fluorescent control [4] 0.134% [at 18.6 µM] | fluorescence, % of Rose Bengal [5] -0.183% [at 18.6 µM] | fluorescence, % of fluorescent control [6] -0.138% [at 18.6 µM] | fluorescence, % of fluorescein control [7] -0.0352% [at 18.6 µM] | fluorescence, % of fluorescent control [8] -0.112% [at 18.6 µM] | Potency [9] | Potency [10] | outcome [16] | outcome [14] | Potency [15]

CC(C)C[C@@H](N)C(=O)O
inactive: outcome [1] | outcome [2] | outcome [3] | outcome [4] | outcome [5] | outcome [6] | outcome [7] | outcome [8] | Potency [9] | outcome [16] | Potency [11] | Potency [12] | Potency [13] | outcome [14] | Potency [15]

O=[N+]([O-])c1ccc(/C=N\O)o1
inactive: outcome [1] | outcome [2] | outcome [3] | outcome [4] | outcome [5] | outcome [6] | outcome [7] | outcome [8] | Potency [9] | Potency [10] | outcome [16] | outcome [14] | Potency [15]

Clc1cc(Cl)cc(Cl)c1
inactive: outcome [1] | outcome [2] | outcome [3] | outcome [4] | outcome [5] | outcome [6] | outcome [7] | outcome [8] | Potency [9] | Potency [10] | outcome [16] | Potency [12] | Potency [13] | outcome [14] | Potency [15]

NC(N)=NCCN1CCCCCCC1
inactive: fluorescence, % of fluorescein [1] -0.017% [at 18.6 µM] | fluorescence, % of fluorescent control [2] -0.0671% [at 18.6 µM] | activity change [3] 0.0837% [at 18.6 µM] | fluorescence, % of fluorescent control [4] -0.0086% [at 18.6 µM] | fluorescence, % of Rose Bengal [5] -0.0563% [at 18.6 µM] | fluorescence, % of fluorescent control [6] 0.0071% [at 18.6 µM] | fluorescence, % of fluorescein control [7] 0.0218% [at 18.6 µM] | fluorescence, % of fluorescent control [8] -0.0842% [at 18.6 µM] | Potency [9] | Potency [10] | outcome [16] | outcome [14] | Potency [15]

O=C1NC(=O)C2CC=CCC12 (stereo unspecified)
inactive: outcome [1] | outcome [2] | outcome [3] | outcome [4] | outcome [5] | outcome [6] | outcome [7] | outcome [8] | Potency [9] | Potency [10] | Potency [12] | Potency [13] | outcome [14] | Potency [15]

COc1cc(C(=O)OC(COCCC(C)C)CN2CCOCC2)cc(OC)c1OC (stereo unspecified)
inactive: outcome [1] | outcome [2] | outcome [3] | outcome [4] | outcome [5] | outcome [6] | outcome [7] | outcome [8] | Potency [9] | Potency [10] | outcome [16] | Potency [12] | Potency [15]
